Source: PubChem BioAssay (Tox21)
Values joined by “and” are separate entries in the source; they are usually repeats but may differ in a detail not shown here. Equal entries are not always repeated. Records with an inconclusive call do not appear. Some structures have more than one record in an assay (separate samples or runs), and their calls can disagree. Active and inactive are the calls of the source. The call rests on the fitted dose curve; in most records, active means well fitted inhibition curve with a large enough effect in the repeat runs; inconclusive means weak or mixed curves; inactive means no such curve, though single readings can be large or run the other way.

These compounds were tested against Cytochrome P450 2C19 (Homo sapiens) (UniProt P33261) (assay: Cytochrome P450 Family 2 Subfamily C Member 19 (CYP2C19) small molecule antagonists: luciferase reporter qHTS assay (AID 1671197; further: nearly all actives have a fitted effect of over 65% in size)). Conditions: P450-Glo CYP2C19 enzyme, luciferin luminescence, 1 h; series mostly up to 115 µM; activity change, negative = inhibition: at the top concentration.
From the text: National Center for Advancing Translational Sciences [NCATS]
U.S. Environmental Protection Agency [EPA]
National Institutes of Environmental Health Sciences [NIEHS]
National Toxicology Program [NTP]
U.S. Food and Drug Administration [FDA]
Cytochrome P450 (CYP) enzymes are membrane-bound hemeproteins that play a key role in metabolism of drugs and xenobiotics. Evaluation of the effect of chemicals on CYP isozymes is useful to minimize the adverse drug reactions and toxicities in drug development process. Tox21 chemicals were tested for their effect on CYP enzyme activities by using P450-Glo (TM) screening systems (Promega Corporation, Madison, WI). These systems provide a luminescent method containing proluciferin substrates and are converted to luciferin products by CYP isozymes. The luciferin products formed are detected with a luciferin detection reagent, and the amount of light produced is proportional to CYP activity. P450-Glo (TM) CYP2C19 screening system (Catalog. No. V9880) was used to detect the compounds that interfere in CYP2C19 activity. The positive control compound used for CYP2C19 assay is ketoconazole (Sigma-Aldrich, St. Louis, MO).
Tox21 Assay Protocol Summary:
Two ul of enzyme-substrate mix was dispensed into medium binding white/solid 1536-well plates (Greiner Bio-One North America Inc., Monroe, NC) using a BioRaptr Flying Reagent Dispenser (FRD, Beckman Coulter, Brea, CA). Compounds dissolved in DMSO and positive control (ketoconazole) were transferred to the assay plates at 23 nl using a Pintool station (Wako, San Diego, CA). The assay plates were incubated at room temperature for 10 min. Then 2 ul of NADPH regeneration solution was added to each well of the assay plates using an FRD and incubated at 37C for 1 h. The reaction was stopped by adding 4 ul of detection reagent using an FRD and after 20 min incubation at room temperature the luminescence signal was measured using a ViewLux plate reader (Perkin Elmer, Shelton, CT). Data were expressed as relative luminescence units.
On the % scale 0 is the no-effect control and ±100 the full control effect; potency means the concentration at half of the fitted maximal effect.

Cytochrome P450 2C19 (Homo sapiens), sequence (P33261 whole entry, looked up): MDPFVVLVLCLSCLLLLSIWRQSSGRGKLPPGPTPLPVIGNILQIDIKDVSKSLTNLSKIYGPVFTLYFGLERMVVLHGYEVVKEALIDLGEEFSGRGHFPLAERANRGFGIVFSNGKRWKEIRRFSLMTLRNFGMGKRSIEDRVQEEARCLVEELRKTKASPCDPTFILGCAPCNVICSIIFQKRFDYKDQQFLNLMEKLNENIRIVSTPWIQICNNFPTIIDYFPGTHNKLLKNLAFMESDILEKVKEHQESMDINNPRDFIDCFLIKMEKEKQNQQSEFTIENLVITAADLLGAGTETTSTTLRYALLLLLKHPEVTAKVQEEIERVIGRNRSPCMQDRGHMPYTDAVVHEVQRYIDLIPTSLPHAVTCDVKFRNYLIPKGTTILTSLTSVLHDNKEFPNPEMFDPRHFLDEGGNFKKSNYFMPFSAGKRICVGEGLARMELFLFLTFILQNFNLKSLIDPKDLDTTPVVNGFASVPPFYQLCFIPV

| Compound | Potency | activity change, negative = inhibition |
| --- | --- | --- |
| CCC(=O)O[C@H]1CC[C@H]2[C@@H]3CCC4=CC(=O)CC[C@]4(C)[C@H]3CC[C@]12C | 17.8 µM (active) and inactive |  |
| CNC(=O)N(C)c1nnc(C(C)(C)C)s1 | 39.9 µM (active) and inactive |  |
| CCOc1cc(Oc2ccc(C(F)(F)F)cc2Cl)ccc1[N+](=O)[O-] | 5.7 µM (active) and 7.1 µM (active) |  |
| O=[N+]([O-])c1c(Cl)c(Cl)c(Cl)c(Cl)c1Cl |  | -25.6% (inactive) |
| CN(C)C(=O)Nc1ccc(Cl)cc1 | 7.83 µM (active) |  |
| CCCCN(CC)c1c([N+](=O)[O-])cc(C(F)(F)F)cc1[N+](=O)[O-] | 72.1 µM (active) and 20 µM (active) |  |
| O=[N+]([O-])c1ccc(O)c([N+](=O)[O-])c1 |  | -8.17% (inactive) |
| CCCCN(CCCC)N=O | 60.7 µM (active) and inactive |  |
| N[C@@H](Cc1ccc(N(CCCl)CCCl)cc1)C(=O)O | 8.57 µM (active) and 17.4 µM (active) |  |
| CCC(C)(C)c1ccc(O)cc1 | inactive |  |
| CC(C)(c1cc(Cl)c(O)c(Cl)c1)c1cc(Cl)c(O)c(Cl)c1 | 35.6 µM (active) and 28.3 µM (active) |  |
| C=CCc1ccc(OC)cc1 | inactive |  |
| CC(C)NC(C)C | inactive |  |
| CC(O)CCO (stereo not given) | inactive and 71 µM (active) |  |
| CCOC(=O)C(C)OC(=O)c1cc(Oc2ccc(C(F)(F)F)cc2Cl)ccc1[N+](=O)[O-] (stereo not given) | 6.3 µM (active) and 6.33 µM (active) |  |
| OCC(O)CO | inactive |  |
| C=C(C)C(=O)OCC1CO1 (stereo not given) | inactive |  |
| COc1ccc(C=O)cc1 | inactive |  |
| O=C(O)C(F)(F)C(F)(F)C(F)(F)C(F)(F)C(F)(F)C(F)(F)C(F)(F)F | 79.6 µM (active) and inactive |  |
| Cc1ccc(OP(=O)(Oc2ccc(C)cc2)Oc2ccc(C)cc2)cc1 | 3.99 µM (active) and 5.03 µM (active) |  |

| Compound | Potency | activity change, negative = inhibition |
| --- | --- | --- |
| O=Cc1ccco1 | inactive |  |
| CCOP(=S)(OCC)O/N=C(\C#N)c1ccccc1 | 224 nM (active) and 347 nM (active) |  |
| CCC(C)c1cc([N+](=O)[O-])cc([N+](=O)[O-])c1O (stereo not given) | inactive and 79.6 µM (active) |  |
| Nc1ccc(-c2ccc(N)c(N)c2)cc1N | 19.9 µM (active) and 3.56 µM (active) |  |
| CC(C)=CC1C(C(=O)OCc2coc(Cc3ccccc3)c2)C1(C)C (stereo not given) | 8.95 µM (active) and 6.32 µM (active) |  |
| Cc1ccc2c(c1N)C(=O)c1ccccc1C2=O | 2.8 µM (active) and 5.03 µM (active) |  |
| CCC(C)(c1ccc(O)cc1)c1ccc(O)cc1 | inactive |  |
| Cc1cccc(N)c1N | 38.6 µM (active) and 35.6 µM (active) |  |
| Nc1ccc(Cl)cc1N | 20.8 µM (active) and 7.1 µM (active) |  |
| NCc1cccnc1 | 28.3 µM (active) and inactive |  |
| c1ccc(N=Nc2ccccc2)cc1 | inactive |  |
| CCC(C)c1ccc(O)cc1 (stereo not given) | inactive |  |
| CC(C)C(=O)OCC(C)(C)C(OC(=O)C(C)C)C(C)C (stereo not given) | inactive |  |
| O=P(Oc1ccccc1)(Oc1ccccc1)Oc1ccccc1 | 2.81 µM (active) and 5.64 µM (active) |  |
| Brc1ccc(Oc2cc(Br)c(Br)cc2Br)c(Br)c1 | 1.78 µM (active) and 1.27 µM (active) |  |
| CCN(CC)C(=O)/C(Cl)=C(\C)OP(=O)(OC)OC |  | -9.44% (inactive) |
| O=C(O)CC[N+](=O)[O-] | inactive |  |
| O=C(CCl)c1ccccc1 | 57.2 µM (active) |  |
| NNC(N)=S | 73.8 µM (active) |  |
| NC(=S)Nc1ccccc1 | 4.06 µM (active) and inactive |  |
